In PubChem BioAssay (Tox21):
Values joined by “and” are separate entries in the source; they are usually repeats but may differ in a detail not shown here. Equal entries are not always repeated. Results filed as inconclusive are left out. Active and inactive are the calls of the source. Unless noted, calls follow the shape of the full dose curve.

Assay: qHTS assay to identify small molecule agonists of H2AX (AID 1224845; active = well fitted activation curve with a large enough effect in the signal ratio in the repeat runs, not every such curve was filed as active; the % refers to the signal ratio; also: potency is read from the fitted curve at half-maximal effect)
Conditions: CHO-K1 phospho-H2AX Ser139 HTRF, 3 h; series mostly up to 154 µM; activation (H2AX phosphorylation): at the top concentration
Summary of the method: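 Phospho-H2AX Ser139 measured by HTRF (ex 320 nm; em 665 and 620 nm) after 24 hr antibody incubation. Compounds, 15 concentrations, 0.76% DMSO, were applied to CHO-K1 cells for 3hr at 37C before lysis.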
% is scaled to controls: 0 for no effect and ±100 for the full control effect.

| SMILES | activation (H2AX phosphorylation) | Potency |
| --- | --- | --- |
| Brc1c2ccccc2cc2ccccc12 | -2.07% (inactive) |  |
| C[C@H](CCC(=O)O)[C@H]1CC[C@H]2[C@@H]3CC[C@@H]4C[C@H](O)CC[C@]4(C)[C@H]3C[C@H](O)[C@]12C | 0.762% (inactive) |  |
| COC(=O)C1=C(C)NC(COC(N)=O)=C(C(=O)OC(C)C)C1c1cccc(Cl)c1Cl (configuration not stated) | 0.624% [at 70.9 µM] (inactive) |  |
| C#C[C@]1(O)CC[C@H]2[C@@H]3CCc4cc(OC5CCCC5)ccc4[C@H]3CC[C@@]21C | 1.35% [at 70.9 µM] (inactive) |  |
| CCCCCCCCCCCCCCCCCCOS(=O)(=O)O | 0.914% (inactive) |  |
| CCOC(=O)NCCOc1ccc(Oc2ccccc2)cc1 | 4.63% (inactive) |  |
| O[C@@H](COc1cccc2ncccc12)CN1CCN(C2c3ccccc3[C@@H]3[C@H](c4ccccc42)C3(F)F)CC1 (some centres not stated) | 2.12% [at 70.9 µM] (inactive) |  |
| CN1CCN(C(c2ccccc2)c2ccccc2)CC1 | -2.87% [at 70.9 µM] (inactive) |  |
| O=C(O)C1(C(=O)O)CCC1.[NH2-].[NH2-].[Pt+2] | 2.66% [at 70.9 µM] (inactive) |  |
| CCCCCCCCCCCCCCOS(=O)(=O)O | 0.507% (inactive) |  |
| CCN(CC)CCOC(=O)C(Cc1cccc2ccccc12)CC1CCCO1 (configuration not stated) | -0.622% [at 70.9 µM] (inactive) |  |
| CCCNCC(O)COc1ccccc1C(=O)CCc1ccccc1 (configuration not stated) | 2.23% [at 70.9 µM] (inactive) |  |
| O=C1C(O)=C(O)C(=O)C(O)=C1O | 0.205% [at 70.9 µM] (inactive) |  |
| C/C(=C(\CCOP(=O)(O)O)SC(=O)c1ccccc1)N(C=O)Cc1cnc(C)nc1N | -0.259% [at 14 µM] (inactive) |  |
| C=CC(=O)OCCOCCOCCOCCOC(=O)C=C |  | 50.8 µM (active) and 50 µM (active) |
| CC(=O)c1ccc2c(c1)N(CCCN(C)C)c1ccccc1S2 | 1.67% [at 70.9 µM] (inactive) |  |
| CNCCCN1c2ccccc2CCc2ccccc21 | -2.73% [at 70.9 µM] (inactive) |  |
| C/C=C(/C(=C/C)c1ccc(OC(C)=O)cc1)c1ccc(OC(C)=O)cc1 | -1.44% [at 70.9 µM] (inactive) |  |
| O=C(Cl)c1cc(C(=O)Cl)cc(C(=O)Cl)c1 | -3.82% (inactive) |  |
| NCC(=O)CCC(=O)O | -2.92% [at 70.9 µM] (inactive) |  |
| CCCCCCCCCCCCN1CCCCCC1=O | -3.35% (inactive) |  |
| O=C(Nc1ccccc1)c1ccccc1O | 0.521% (inactive) |  |
| CN(C)CCN(Cc1ccccc1)c1ccccn1 | -4.83% [at 70.9 µM] (inactive) |  |
| C#CCN(C)CCCOc1ccc(Cl)cc1Cl | 0.72% [at 70.9 µM] (inactive) |  |
| C=C1C(=C/C=C2\CCC[C@]3(C)[C@@H]([C@H](C)/C=C/[C@@H](O)C4CC4)CC[C@@H]23)C[C@@H](O)C[C@@H]1O | 1.06% [at 70.9 µM] (inactive) |  |

Assay: qHTS assay to identify small molecule agonists of the hypoxia (HIF-1) signaling pathway (AID 1224846; active = well fitted activation curve with a large enough effect in the signal ratio in the repeat runs, not every such curve was filed as active; the % refers to the signal ratio)
Conditions: HRE-bla ME-180 cells, beta-lactamase ratio, 17 h; series mostly up to 76.8 µM; activation: at the top concentration
Summary of the method: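 Compounds added to ME-180 cells carrying hypoxia-response-element beta-lactamase reporter (0.5% dialyzed FBS, 5 h preplating), 17 h at 37C; agonist activity detected by CCF4-AM B/G FRET read-out.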

| SMILES | activation |
| --- | --- |
| CCCCOC(=O)CCCCCCCC(=O)OCCCC | -0.0453% (inactive) |
| CCN(CC)c1ccc(C(=C2C=CC(=[N+](CC)CC)C=C2)c2cc(S(=O)(=O)O)ccc2S(=O)(=O)[O-])cc1 | -1.65% [at 35.5 µM] (inactive) |
| CCC(C)(C)CC | -1.02% (inactive) |
| O=[N+]([O-])c1ccc(NCCO)c(OCCO)c1 | 0.101% (inactive) |
| O=C(O)c1nc(Cl)c(Cl)c(Cl)c1Cl | 4.44% (inactive) |
| CCCCCCCC#N | 0% (inactive) |
| CCC(C)O (configuration not stated) | -0.0404% (inactive) |
| O=[N+]([O-])c1cccc(S(=O)(=O)O)c1 | 1.78% (inactive) |
| CCNc1cc(O)ccc1C | -1.44% (inactive) |
| Nc1cc(C(=O)O)c(O)c(S(=O)(=O)O)c1 | -0.0056% (inactive) |

Assay: qHTS assay to identify small molecule agonists of H2AX - cell viability counter screen (AID 1224847); also: nearly all actives have a fitted effect of over 30% in size; also: potency is read from the fitted curve at half-maximal effect;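 as to activity change, negative = cytotoxicity: wild-type CHO-K1 cells; top concentration of the series differs between compounds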
Conditions: CHO-K1 viability, CellTiter-Glo luminescence, 3 h; series mostly up to 154 µM; activity change, negative = cytotoxicity: at the top concentration
Summary of the method: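 For this counter screen, overnight-attached CHO-K1 cells received test compounds (15 concentrations, 0.76% DMSO final); 3 hr later at 37C, CellTiter-Glo reagent was added and luminescence recorded after 30 min at room temperature.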

| SMILES | activity change, negative = cytotoxicity | Potency |
| --- | --- | --- |
| CCCCOC(=O)CCCCCCCC(=O)OCCCC | 2.5% (inactive) |  |
| CCN(CC)c1ccc(C(=C2C=CC(=[N+](CC)CC)C=C2)c2cc(S(=O)(=O)O)ccc2S(=O)(=O)[O-])cc1 |  | 22 µM (active) |
| C#C[C@]1(O)CC[C@H]2[C@@H]3CCc4cc(OC5CCCC5)ccc4[C@H]3CC[C@@]21C |  | 49.2 µM (active) |
| CCC(C)(C)CC | -0.35% (inactive) |  |
| O[C@@H](COc1cccc2ncccc12)CN1CCN(C2c3ccccc3[C@@H]3[C@H](c4ccccc42)C3(F)F)CC1 (some centres not stated) | -8.2% [at 70.9 µM] (inactive) |  |
| O=[N+]([O-])c1ccc(NCCO)c(OCCO)c1 | -0.237% (inactive) |  |
| CN1CCN(C(c2ccccc2)c2ccccc2)CC1 | -1.17% [at 70.9 µM] (inactive) |  |
| O=C(O)c1nc(Cl)c(Cl)c(Cl)c1Cl | 5.96% (inactive) |  |
| O=C(O)C1(C(=O)O)CCC1.[NH2-].[NH2-].[Pt+2] | -3.31% [at 70.9 µM] (inactive) |  |
| CCCCCCCCCCCCCCOS(=O)(=O)O | -9.61% (inactive) |  |
| CCN(CC)CCOC(=O)C(Cc1cccc2ccccc12)CC1CCCO1 (configuration not stated) | -5.38% [at 70.9 µM] (inactive) |  |
| O=C1C(O)=C(O)C(=O)C(O)=C1O | 0.596% [at 70.9 µM] (inactive) |  |
| C/C(=C(\CCOP(=O)(O)O)SC(=O)c1ccccc1)N(C=O)Cc1cnc(C)nc1N | 0.972% [at 14 µM] (inactive) |  |
| CC(=O)c1ccc2c(c1)N(CCCN(C)C)c1ccccc1S2 | -4.81% [at 70.9 µM] (inactive) |  |
| CNCCCN1c2ccccc2CCc2ccccc21 | -2.49% [at 70.9 µM] (inactive) |  |
| C/C=C(/C(=C/C)c1ccc(OC(C)=O)cc1)c1ccc(OC(C)=O)cc1 | 3.79% [at 70.9 µM] (inactive) |  |
| O=C(Cl)c1cc(C(=O)Cl)cc(C(=O)Cl)c1 | 9.69% (inactive) |  |
| NCC(=O)CCC(=O)O | -0.753% [at 70.9 µM] (inactive) |  |
| CCCCCCCC#N | -5.03% (inactive) |  |
| CCC(C)O (configuration not stated) | -2.14% (inactive) |  |
| O=[N+]([O-])c1cccc(S(=O)(=O)O)c1 |  | 45.7 µM (active) |
| CN(C)CCN(Cc1ccccc1)c1ccccn1 | -5.26% [at 70.9 µM] (inactive) |  |
| CCNc1cc(O)ccc1C | 0.148% (inactive) |  |
| Nc1cc(C(=O)O)c(O)c(S(=O)(=O)O)c1 | 0.158% (inactive) |  |

Assay: qHTS assay to identify small molecule antagonists of the estrogen related receptor (ERR) signaling pathway from Tox21 library (AID 1224848; active = well fitted inhibition curve with a large enough effect in the repeat runs; also: nearly all actives have a fitted effect of over 50% in size; also: potency is read from the fitted curve at half-maximal effect)
Conditions: ERR reporter cell line, luciferase antagonist mode, 18 h; series mostly up to 92.4 µM; activity, negative = inhibition: at the top concentration
Summary of the method: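 ERR cell line, 2,000 cells/well. 6 h settle, then compound (DMSO) added; 18 h at 37 C; ONE-Glo luminescence after 30 min RT.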

| SMILES | Potency | activity, negative = inhibition |
| --- | --- | --- |
| COC(=O)C1=C(C)NC(COC(N)=O)=C(C(=O)OC(C)C)C1c1cccc(Cl)c1Cl (configuration not stated) | 26.6 µM (active) |  |
| CCCCOC(=O)CCCCCCCC(=O)OCCCC |  | 7.02% (inactive) |
| CCN(CC)c1ccc(C(=C2C=CC(=[N+](CC)CC)C=C2)c2cc(S(=O)(=O)O)ccc2S(=O)(=O)[O-])cc1 | 11.9 µM (active) |  |
| CCC(C)(C)CC |  | -13.6% (inactive) |
| CCOC(=O)NCCOc1ccc(Oc2ccccc2)cc1 | 19.3 µM (active) |  |
| O=[N+]([O-])c1ccc(NCCO)c(OCCO)c1 |  | -20.7% (inactive) |
| O=C(O)c1nc(Cl)c(Cl)c(Cl)c1Cl |  | 0.854% (inactive) |
| CCCCCCCC#N |  | 4.71% (inactive) |
| CCC(C)O (configuration not stated) |  | 0.133% (inactive) |
| O=[N+]([O-])c1cccc(S(=O)(=O)O)c1 | 27.7 µM (active) |  |
| CCNc1cc(O)ccc1C |  | -9.7% (inactive) |
| Nc1cc(C(=O)O)c(O)c(S(=O)(=O)O)c1 |  | 10.8% (inactive) |
| C=C1C(=C/C=C2\CCC[C@]3(C)[C@@H]([C@H](C)/C=C/[C@@H](O)C4CC4)CC[C@@H]23)C[C@@H](O)C[C@@H]1O | 13.3 µM (active) |  |
